Experimental data as given in PubChem BioAssay.
Records with an inconclusive call do not appear.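 How the source made its calls, unless noted: active means RAM network inhibition above 8.4% in each of two replicates, 3 SD over the compound average; inconclusive means above 8.4% inhibition in only one replicate; inactive means 8.4% inhibition or less in each replicate.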

Legend:
[1] = S. cerevisiae growth inhibition in permissive medium (OD615), pilot counter-assay for S. cerevisiae lifespan shortening project, permissive growth control (AID 705;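 active means growth inhibition above 25% in both replicates, a cutoff set 3 SD above the mean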); conditions: OD615, 24 h, at 10 µM, stronger effect = higher value
[2] = doxorubicin toxicity protection in MRP-1 cells – H69AR cells, CellTiter-Glo, duplicate, MRP-1 activator project, pilot screen (AID 807;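 active means viability increase at or above a cutoff of the median across tested compounds plus 3 SD, cut at about 8.5% in these data, passing the limit was not always enough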;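 further: compound pretreatment 18-22 h then 72 h combined with doxorubicin; 0% = doxorubicin alone and 100% = vehicle without doxorubicin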); conditions: H69AR viability with doxorubicin, CellTiter-Glo luminescence; at 10 µM; stronger effect = higher value
[3] = viability of HCT116 without oncogenic beta-catenin – human colon tumor cells, pilot screen (AID 823;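 active means cell viability at or below a set limit in both duplicate runs, the limit being the all-compound median minus 4 SD, cut at about 23% in these data, passing the limit was not always enough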;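 further: 0% = wells killed by 20 µM Hyamine and 100% = untreated DMSO cell wells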); conditions: HCT116 beta-catenin knockout viability, CellTiter-Glo, 60 h; at 10 µM; stronger effect = lower value
[4] = viability of PTEN-null HCT116 cells – cell-based, HCT116 clonal line, CellTiter-Glo, pilot screen (AID 824;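 active means viability at or below 27.92% in each of two runs, the all-compound median minus 4 SD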;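 further: 0% = 20 µM Hyamine control and 100% = vehicle cell control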); conditions: HCT116 PTEN-deleted viability, 60 h, at 10 µM, stronger effect = lower value
[5] = RAM pathway blockade in budding yeast – dse1pr::URA3 reporter, 5-FOA selection, pilot screen (AID 869;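 active means inhibition over a set limit, the all-compound mean plus 3 SD, in both replicate runs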;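 further: 0% = DMSO wells with no growth and 100% = 10 µM 1-NA-PP1 with full growth; RAM network block rescues cells from 5-FOA so hits raise OD615 growth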); conditions: S. cerevisiae dse1pr::URA3 5-FOA growth, OD615, 2 d; at 10 µM; stronger effect = higher value; strain carries analog-sensitive mutant Cbk1 kinase
[6] = RAM signaling pathway blockade in yeast – S. cerevisiae, Pdr1DBD-CYC8 efflux-inhibited sensitized strain, primary screen (AID 1298);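 further: 0% = DMSO untreated cells without growth and 100% = 10 µM 1-NA-PP1 full growth; higher means more yeast growth rescued from 5-FOA killing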; conditions: S. cerevisiae cbk1-as DSE1-URA3 strain, 5-FOA growth OD615, 2 d; at 50 µM; stronger effect = higher value
[7] = S. cerevisiae growth inhibition in restrictive medium, OD615, pilot screen, restrictive growth control, yeast lifespan reduction project (AID 706;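 active means growth inhibition above a set limit, 3 SD over mean compound inhibition, in both replicates, cut at about 43% in these data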;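 further: modified DeaD lifespan yeast strain shifted to restrictive glucose medium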); conditions: OD615, 48 h, at 10 µM, stronger effect = higher value

CC(=O)NC(=S)c1c(N)n(Cc2ccccc2)c(=O)n(C)c1=O
inactive: growth inhibition [1] 19.2% | viability increase [2] -3.97% | viability [3] 84.6% | viability [4] 80% | inhibition [5] 0.92% | RAM network inhibition [6] 4.62%

Clc1ccccc1CSc1nnc(-c2ccccn2)n1Cc1ccco1
inactive: growth inhibition [1] -5.1% | viability increase [2] -5.33% | viability [3] 74.8% | viability [4] 79% | inhibition [5] 1.92% | RAM network inhibition [6] 2.52%

CCN1CCN(C(=O)CS(=O)Cc2nc(-c3ccc(OC)cc3)oc2C)CC1 (stereo not given)
inactive: growth inhibition [7] -7.22% | viability increase [2] -0.78% | viability [3] 104% | viability [4] 100% | inhibition [5] 0.945% | RAM network inhibition [6] 1.04%

O=C(CSc1nnc(Cn2c(=O)sc3ccccc32)n1CCc1ccccc1)N1CCCC1
inactive: growth inhibition [1] 2.63% | viability increase [2] -3.62% | viability [3] 97.9% | viability [4] 94.9% | inhibition [5] 2.82% | RAM network inhibition [6] 7.13%

CCCc1nc2sc3c(SCC(=O)NCc4ccco4)ncnc3c2c2c1CCC2
inactive: growth inhibition [1] -1.16% | viability increase [2] -6.5% | viability [3] 47.4% | inhibition [5] 2.37% | RAM network inhibition [6] 4.21%

CSc1nc(-c2ccccc2)nc2[nH]ccc(=O)c12
inactive: growth inhibition [7] -18.3% | viability increase [2] -3.93% | viability [3] 76% | viability [4] 80.6% | inhibition [5] 0.065% | RAM network inhibition [6] 1.4%

O=C(CSc1nnc(-c2ccccn2)n1Cc1ccco1)c1ccccc1
inactive: growth inhibition [1] 0.135% | viability increase [2] -3.34% | viability [3] 98.1% | viability [4] 95.2% | inhibition [5] 0.485% | RAM network inhibition [6] 7.41%

COc1ccc(OCC(=O)Nc2cc(OC)cc(OC)c2)cc1
inactive: growth inhibition [7] 7.43% | viability increase [2] -3.71% | viability [3] 88.7% | viability [4] 93.9% | inhibition [5] -0.89% | RAM network inhibition [6] -2.47%

CCC(C)N1CC23C=CC(O2)C(C(=O)OC)C3C1=O (stereo not given)
inactive: growth inhibition [1] 0.035% | viability increase [2] 1.12% | viability [3] 109% | viability [4] 106% | inhibition [5] 0.115% | RAM network inhibition [6] 1.34%

CCOc1cccc(C(=O)Nc2cc(-c3nn4c(C)nnc4s3)ccc2C)c1
inactive: growth inhibition [1] 9.19% | viability increase [2] -4.79% | viability [3] 100% | viability [4] 93.6% | inhibition [5] 0.07% | RAM network inhibition [6] 2.22%

CCOC(=O)c1c(N)sc2c(OC)c(Br)ccc12
inactive: growth inhibition [1] 21.3% | viability increase [2] 0.76% | viability [3] 99.8% | viability [4] 102% | inhibition [5] -2.46% | RAM network inhibition [6] 5.62%

CC(=O)NC1(NC(C)=O)CCN(C)C(c2ccccc2)C1C (stereo not given)
inactive: growth inhibition [7] -6.19% | viability increase [2] -2% | viability [3] 98.2% | viability [4] 100% | inhibition [5] 1.46% | RAM network inhibition [6] 1.13%

COC(=O)c1cc(CSc2nc3ccc(C)cc3[nH]2)oc1C
inactive: growth inhibition [7] 4.74% | viability increase [2] -0.15% | viability [3] 46.6% | viability [4] 63.5% | inhibition [5] 0.105% | RAM network inhibition [6] 4.81%

COc1ccc(OCc2nnc3n2N=C(c2ccc(Br)cc2)CS3)cc1
inactive: growth inhibition [1] 3.29% | viability increase [2] 2.18% | viability [3] 70% | viability [4] 72.2% | inhibition [5] 0.955% | RAM network inhibition [6] 3.18%

Cn1cccc1Cc1nnc(SCC(=O)NC2CCCC2)n1CCc1ccccc1
inactive: growth inhibition [1] -1.71% | viability increase [2] -0.59% | viability [3] 101% | viability [4] 96.8% | inhibition [5] 1.71% | RAM network inhibition [6] 6.53%

O=C(O)C1CC=CCC1C(=O)NCc1cn2ccccc2n1 (stereo not given)
inactive: growth inhibition [7] -15.1% | viability increase [2] -2.16% | viability [3] 103% | viability [4] 96.1% | inhibition [5] 2.84% | RAM network inhibition [6] 4.32%

COc1cc(C2CC(=O)N3CN(Cc4ccco4)CSC3=C2C#N)ccc1OCc1ccccc1 (stereo not given)
inactive: growth inhibition [1] 7.01% | viability increase [2] -5.42% | viability [3] 77.8% | viability [4] 83.5% | inhibition [5] 1.65% | RAM network inhibition [6] 2.55%

COc1cc(Cl)c(C)cc1NC(=O)CSc1nnc(-c2cccnc2)n1Cc1ccco1
inactive: growth inhibition [1] 4.79% | viability increase [2] -3.48% | viability [3] 84.8% | viability [4] 79.8% | inhibition [5] 0.775% | RAM network inhibition [6] 7.75%

CCOC(=O)CNC(=O)CSc1nnc(-c2ccco2)n1Cc1ccco1
inactive: growth inhibition [1] 6.66% | viability increase [2] -2.83% | viability [3] 97.2% | viability [4] 98.2% | inhibition [5] 0.765% | RAM network inhibition [6] 3.76%

Cc1ccc(S(=O)(=O)Nc2nc(C)cc(NCCN)n2)cc1
inactive: growth inhibition [7] -2.19% | viability increase [2] -0.98% | viability [3] 94.3% | viability [4] 88.5% | inhibition [5] 0.48% | RAM network inhibition [6] 2.5%

CCN(CC)C1CC(=O)N(c2cccc(C)c2)C1=O (stereo not given)
inactive: growth inhibition [1] 20% | viability increase [2] -1.11% | viability [3] 105% | viability [4] 101% | inhibition [5] 2.06% | RAM network inhibition [6] -0.69%
